From PubChem BioAssay AID1159580 (chemical genetic matrix, 2015)
Several values for one entry are separate records, joined by “and”; a condition that tells them apart may be missing. Identical values can stand only once. The whole screen tested about 5,500 compounds, of which about 2,000 (36%) were called active. Not shown: some 18% with an inconclusive outcome. Cut-off read from the data, not from the text of the source: active = normalized growth mostly below about 0.91 (no sharp cut-off); inconclusive = no clear call, values can overlap the other calls; inactive = mostly above about 0.92. The list shows a part of the results.

Experiment: chemical genetic growth profiling, strain panel (AID 1159580);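 note: tested at 20 µM; growth read once vehicle control cultures reached saturation at 30 °C; 1 = growth at the plate median or of vehicle wells; lower values mean less growth of the strain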
Conditions: S. cerevisiae deletion strains, growth OD

Measured: normalized growth

COc1c2c(cc3occ(-c4ccc5c(c4)OCO5)c(=O)c13)OC(C)(C)C=C2
inactive: locus YAL013W, strain DEP1, stronger effect = lower value 0.989 | locus YAL021C, strain ccr4, stronger effect = lower value 1 | locus YAL026C, strain drs2, stronger effect = lower value 0.975 | locus YAL030W, strain snc1, stronger effect = lower value 0.997 | locus YBL061C, strain skt5, stronger effect = lower value 0.969 | locus YBR009C, strain hhf1, stronger effect = lower value 0.966 | locus YBR021W, strain FUR4, stronger effect = lower value 0.973 | locus YBR023C, strain chs3, stronger effect = lower value 0.967 | locus YBR171W, strain sec66, stronger effect = lower value 0.988 | locus YBR229C, strain ROT2, stronger effect = lower value 0.987 | locus YBR231C, strain swc5, stronger effect = lower value 0.989 | locus YBR279W, strain paf1, stronger effect = lower value 1.03 | locus YCL011C, strain gbp2, stronger effect = lower value 0.985 | locus YCL016C, strain dcc1, stronger effect = lower value 0.994 | locus YCL029C, strain bik1, stronger effect = lower value 0.961 | locus YCL061C, strain MRC1, stronger effect = lower value 0.996 | locus YCL069W, strain vba3, stronger effect = lower value 1 | locus YCR088W, strain abp1, stronger effect = lower value 0.995 | locus YDL005C, strain med2, stronger effect = lower value 1 | locus YDL035C, strain GPR1, stronger effect = lower value 0.95 | locus YDL040C, strain nat1, stronger effect = lower value 1.01 | locus YDL074C, strain BRE1, stronger effect = lower value 0.901 | locus YDL101C, strain DUN1, stronger effect = lower value 0.98 | locus YDL185W, strain tfp1, stronger effect = lower value 0.943 | locus YDL192W, strain arf1, stronger effect = lower value 0.918 | locus YDR001C, strain nth1, stronger effect = lower value 0.994 | locus YDR069C, strain doa4, stronger effect = lower value 0.991 | locus YDR101C, strain arx1, stronger effect = lower value 0.925 | locus YDR137W, strain rgp1, stronger effect = lower value 0.964 | locus YDR159W, strain sac3, stronger effect = lower value 1.02 | locus YDR162C, strain NBP2, stronger effect = lower value 0.993 | locus YDR195W, strain ref2 1.11 | locus YDR297W, strain sur2, stronger effect = lower value 0.995 | locus YDR318W, strain mcm21, stronger effect = lower value 0.962 | locus YDR334W, strain swr1, stronger effect = lower value 1.01 | locus YDR335W, strain msn5, stronger effect = lower value 1.02 | locus YDR388W, stronger effect = lower value 0.973 | locus YDR502C, strain sam2, stronger effect = lower value 0.926 | locus YEL003W, strain gim4, stronger effect = lower value 1 | locus YEL037C, strain rad23, stronger effect = lower value 1 | locus YEL061C, strain CIN8 (second series), stronger effect = lower value 1.01 | locus YEL061C, strain CIN8, stronger effect = lower value 0.992 | locus YER015W, strain faa2, stronger effect = lower value 1 | locus YER016W, strain bim1, stronger effect = lower value 1 | locus YER110C, stronger effect = lower value 0.983 | locus YER111C, strain swi4, stronger effect = lower value 1.01 | locus YER155C, strain BEM2 (second series), stronger effect = lower value 0.936 | locus YER155C, strain BEM2, stronger effect = lower value 0.992 | locus YER167W, strain BCK2, stronger effect = lower value 0.984 | locus YFR010W, strain ubp6, stronger effect = lower value 0.989 | locus YGL078C, strain dbp3, stronger effect = lower value 0.929 | locus YGL167C, strain pmr1, stronger effect = lower value 1 | locus YGL173C, strain kem1, stronger effect = lower value 0.996 | locus YGL227W, strain vid30, stronger effect = lower value 1 | locus YGL240W, strain doc1, stronger effect = lower value 0.998 | locus YGL248W, strain PDE1, stronger effect = lower value 0.998 | locus YGL253W, strain hxk2, stronger effect = lower value 0.936 | locus YGR078C, strain PAC10, stronger effect = lower value 0.982 | locus YGR135W, strain pre9, stronger effect = lower value 0.98 | locus YGR252W, strain gcn5, stronger effect = lower value 0.983 | locus YHR013C, strain ard1, stronger effect = lower value 0.986 | locus YHR027C, strain rpn1, stronger effect = lower value 0.993 | locus YHR030C, strain SLT2, stronger effect = lower value 0.992 and 1.01 | locus YHR079C, strain IRE1 (second series), stronger effect = lower value 0.952 | locus YHR079C, strain IRE1, stronger effect = lower value 0.983 | locus YHR094C, strain hxt1, stronger effect = lower value 0.977 | locus YHR129C, strain ARP1, stronger effect = lower value 0.988 | locus YHR200W, strain rpn10, stronger effect = lower value 0.949 | locus YIL066C, strain RNR3, stronger effect = lower value 0.965 | locus YIL073C, strain SPO22, stronger effect = lower value 0.941 | locus YIL125W, strain kgd1, stronger effect = lower value 0.96 | locus YIR030C, strain dcg1, stronger effect = lower value 0.97 | locus YJL092W, strain hpr5, stronger effect = lower value 0.99 | locus YJL095W, strain BCK1 (second series), stronger effect = lower value 0.997 | locus YJL095W, strain BCK1, stronger effect = lower value 0.981 and 1.01 | locus YJL115W, strain asf1, stronger effect = lower value 1.02 | locus YJL129C, strain trk1, stronger effect = lower value 0.937 | locus YJL134W, strain LCB3, stronger effect = lower value 0.992 | locus YJL154C, strain vps35, stronger effect = lower value 1.02 | locus YJL164C, strain tpk1, stronger effect = lower value 0.981 | locus YJL166W, strain qcr8, stronger effect = lower value 0.973 | locus YJL168C, strain set2, stronger effect = lower value 0.972 | locus YJL187C, strain SWE1 (second series), stronger effect = lower value 0.975 | locus YJL187C, strain SWE1, stronger effect = lower value 1 | locus YJR043C, strain POL32, stronger effect = lower value 0.999 | locus YJR066W, strain TOR1, stronger effect = lower value 0.955 | locus YJR075W, strain HOC1, stronger effect = lower value 0.976 | locus YKL009W, strain mrt4, stronger effect = lower value 0.885 | locus YKL068W, stronger effect = lower value 0.959 | locus YKL085W, strain MDH1 (second series), stronger effect = lower value 0.965 | locus YKL085W, strain MDH1, stronger effect = lower value 0.965 | locus YKL160W, strain elf1, stronger effect = lower value 0.965 | locus YKL190W, strain CNB1, stronger effect = lower value 0.984 | locus YKR026C, strain gcn3, stronger effect = lower value 0.999 | locus YKR091W, strain srl3, stronger effect = lower value 1 | locus YLL001W, strain dnm1, stronger effect = lower value 0.989 | locus YLL026W, stronger effect = lower value 1 | locus YLL041C, strain sdh2, stronger effect = lower value 0.996 | locus YLR027C, strain aat2, stronger effect = lower value 0.971 | locus YLR039C, strain RIC1, stronger effect = lower value 0.939 | locus YLR058C, strain SHM2, stronger effect = lower value 1 | locus YLR102C, strain apc9, stronger effect = lower value 0.963 | locus YLR113W, strain HOG1, stronger effect = lower value 0.995 | locus YLR221C, strain rsa3, stronger effect = lower value 0.948 | locus YLR258W, strain gsy2, stronger effect = lower value 0.989 | locus YLR262C, strain YPT6 (second series), stronger effect = lower value 0.94 | locus YLR262C, strain YPT6, stronger effect = lower value 0.937 | locus YLR268W, strain sec22, stronger effect = lower value 0.905 | locus YLR320W, strain mms22, stronger effect = lower value 0.928 | locus YLR330W, strain CHS5, stronger effect = lower value 0.981 | locus YLR342W, strain FKS1 (second series), stronger effect = lower value 0.963 | locus YLR342W, strain FKS1, stronger effect = lower value 0.989 | locus YLR357W, strain rsc2, stronger effect = lower value 1.02 | locus YLR370C, strain arc18, stronger effect = lower value 1 | locus YLR371W, strain rom2, stronger effect = lower value 0.944 | locus YLR384C, strain iki3, stronger effect = lower value 1.01 | locus YLR418C, strain cdc73, stronger effect = lower value 0.87 | locus YML016C, strain PPZ1, stronger effect = lower value 1 | locus YML032C, strain rad52, stronger effect = lower value 0.999 | locus YML120C, strain ndi1, stronger effect = lower value 0.987 | locus YML124C, strain tub3, stronger effect = lower value 0.979 | locus YMR058W, strain fet3, stronger effect = lower value 0.987 | locus YMR078C, strain ctf18, stronger effect = lower value 0.986 | locus YMR125W, strain sto1, stronger effect = lower value 1.01 | locus YMR129W, stronger effect = lower value 1.01 | locus YMR205C, strain PFK2, stronger effect = lower value 0.946 | locus YMR223W, strain ubp8, stronger effect = lower value 0.97 | locus YMR231W, strain pep5, stronger effect = lower value 1.01 | locus YMR263W, strain SAP30, stronger effect = lower value 0.97 | locus YMR307W, strain GAS1, stronger effect = lower value 1.05 | locus YNL067W, strain RPL9B, stronger effect = lower value 0.986 | locus YNL128W, strain TEP1, stronger effect = lower value 0.943 | locus YNL153C, strain GIM3, stronger effect = lower value 0.993 | locus YNL183C, strain NPR1, stronger effect = lower value 0.933 | locus YNL209W, strain ssb2, stronger effect = lower value 1.02 | locus YNL233W, strain BNI4, stronger effect = lower value 0.954 | locus YNL248C, strain rpa49, stronger effect = lower value 0.963 | locus YNL250W, strain rad50, stronger effect = lower value 0.925 | locus YNL271C, strain bni1, stronger effect = lower value 0.98 | locus YNL298W, strain CLA4, stronger effect = lower value 0.962 | locus YNL307C, strain MCK1, stronger effect = lower value 0.952 | locus YNL322C, strain KRE1 (second series), stronger effect = lower value 1.02 | locus YNR049C, strain mso1, stronger effect = lower value 1 | locus YNR052C, strain pop2, stronger effect = lower value 0.99 | locus YOL012C, strain htz1 1.17 | locus YOL147C, strain pex11, stronger effect = lower value 0.949 | locus YOR001W, strain rrp6, stronger effect = lower value 0.957 | locus YOR061W, strain CKA2, stronger effect = lower value 0.997 | locus YOR069W, strain VPS5, stronger effect = lower value 0.991 | locus YOR070C, strain gyp1, stronger effect = lower value 0.992 | locus YOR080W, strain dia2, stronger effect = lower value 1.02 | locus YOR083W, strain WHI5, stronger effect = lower value 0.961 | locus YOR106W, strain vam3, stronger effect = lower value 0.975 | locus YOR136W, strain idh2, stronger effect = lower value 0.958 | locus YOR144C, strain elg1, stronger effect = lower value 0.984 | locus YOR231W, strain MKK1, stronger effect = lower value 1.02 | locus YOR265W, strain rbl2, stronger effect = lower value 0.999 | locus YOR270C, strain vph1, stronger effect = lower value 0.817 | locus YOR290C, strain snf2, stronger effect = lower value 0.91 | locus YOR316C, strain cot1, stronger effect = lower value 0.986 | locus YPL051W, strain arl3, stronger effect = lower value 0.973 | locus YPL055C, strain LGE1, stronger effect = lower value 0.926 | locus YPL078C, strain atp4, stronger effect = lower value 0.952 | locus YPL106C, strain sse1, stronger effect = lower value 1.02 | locus YPL240C, strain hsp82, stronger effect = lower value 0.997 | locus YPL256C, strain CLN2, stronger effect = lower value 0.997 | locus YPR119W, strain clb2, stronger effect = lower value 0.964 | locus YPR141C, strain kar3, stronger effect = lower value 0.979 | locus YPR163C, strain tif3, stronger effect = lower value 0.978 | locus YPR167C, strain met16, stronger effect = lower value 0.956 | strain wtn01, stronger effect = lower value 0.911
active: locus YDR392W, strain spt3, stronger effect = lower value 0.644 | locus YGL086W, strain mad1, stronger effect = lower value 0.889 | locus YHR142W, strain chs7, stronger effect = lower value 0.857 | locus YKR001C, strain vps1, stronger effect = lower value 0.895 | locus YNL071W, strain lat1, stronger effect = lower value 0.89 | locus YOR184W, strain ser1, stronger effect = lower value 0.795
